Measured values taken from PubChem BioAssay (NCI).
About 83,000 compounds went through this panel and 20% of them were active in at least one assay; those are over-represented in the sample as a whole.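 Negative percent growth values reflect cell death: -40 means 40% of the cells present at the start died, and -100 means all died.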 Activity calls are given as the source filed them. Rule for the calls: active = growth percent below 10; inactive = the rest.

Experiments:
Test in all cases: NCI-60 one-dose screen, 48 h (100 = growth as untreated, 0 = no growth, -100 = all killed)
Details in all cases: 10 µM unless noted
SK-MEL-2 melanoma = system: SK-MEL-2 melanoma
EKVX NSCLC = system: EKVX NSCLC
SN12C renal = system: SN12C renal
UO-31 renal = system: UO-31 renal
TK-10 renal = system: TK-10 renal
ACHN renal = system: ACHN renal
CAKI-1 renal = system: CAKI-1 renal
A498 renal = system: A498 renal
CCRF-CEM leukemia = system: CCRF-CEM leukemia
MOLT-4 leukemia = system: MOLT-4 leukemia

Measured: growth

Clc1cn2cc(-c3ccc(Cl)c(Cl)c3Cl)nc2s1
inactive: SK-MEL-2 melanoma 101% | EKVX NSCLC 110% | SN12C renal 101% | UO-31 renal 79.2% | TK-10 renal 165% | ACHN renal 101% | CAKI-1 renal 88.1% | A498 renal 110% | CCRF-CEM leukemia 107% | MOLT-4 leukemia 85.5%

CN(C)c1ccc(/C=C(\C#N)c2nc3ccccc3n2C)cc1
inactive: SK-MEL-2 melanoma 46.6% | EKVX NSCLC 28.3% | SN12C renal 54% | UO-31 renal 46.2% | TK-10 renal 37.7% | ACHN renal 55.3% | CAKI-1 renal 13.7% | CCRF-CEM leukemia 31.2% | MOLT-4 leukemia 29.5%

COc1cc(OC)cc(-c2n/c(=C\c3c(O)[nH]c4ccc(Cl)cc34)cc3c2=Nc2ccccc2-3)c1
inactive: SK-MEL-2 melanoma 100% | EKVX NSCLC 91.9% | SN12C renal 93.5% | UO-31 renal 66.4% | TK-10 renal 116% | ACHN renal 81.3% | CAKI-1 renal 82.1% | A498 renal 94.2% | MOLT-4 leukemia 30.5%

CC(C)OC(=O)c1ccc([N+](=O)[O-])cc1
inactive: SK-MEL-2 melanoma 122% | EKVX NSCLC 96% | SN12C renal 97.7% | UO-31 renal 104% | TK-10 renal 113% | ACHN renal 114% | CAKI-1 renal 103% | A498 renal 79.2% | CCRF-CEM leukemia 103% | MOLT-4 leukemia 113%

COc1ccc(C2C3CCc4ccccc4C3=NN2C(=O)c2cc(OC)c(OC)c(OC)c2)cc1O (configuration not stated)
inactive: SK-MEL-2 melanoma 75.4% | EKVX NSCLC 89.6% | SN12C renal 114% | UO-31 renal 79.9% | TK-10 renal 101% | ACHN renal 98.1% | CAKI-1 renal 101% | CCRF-CEM leukemia 88.9% | MOLT-4 leukemia 90.5%

CCOC(=O)c1ccc(N(CCC(=O)O)C(C)=O)cc1
inactive: SK-MEL-2 melanoma 105% | EKVX NSCLC 130% | SN12C renal 107% | UO-31 renal 79% | TK-10 renal 105% | ACHN renal 112% | CAKI-1 renal 101% | A498 renal 104% | CCRF-CEM leukemia 98.3% | MOLT-4 leukemia 104%

O=C(Nc1ccc2ncnc(Nc3ccc(F)c(Cl)c3)c2c1)c1cccs1
inactive: SK-MEL-2 melanoma 90.7% | EKVX NSCLC 44.5% | SN12C renal 45.6% | UO-31 renal 27.8% | TK-10 renal 32.3% | A498 renal 46% | CCRF-CEM leukemia 76.9% | MOLT-4 leukemia 71.9%
active: ACHN renal 2.83%

CCCCCNCCCCCNc1cc(OC)cc2cccnc12
inactive: SK-MEL-2 melanoma 99% | EKVX NSCLC 101% | SN12C renal 92.7% | UO-31 renal 46% | TK-10 renal 78.7% | ACHN renal 94.3% | A498 renal 75% | CCRF-CEM leukemia 95.2%

Cn1c(=O)c2c3c(oc2c2ccccc21)C(=O)c1ccccc1C3=O
active: MOLT-4 leukemia 2.39%
inactive: SK-MEL-2 melanoma 92.6% | EKVX NSCLC 70.7% | SN12C renal 81.8% | UO-31 renal 54.8% | TK-10 renal 94.5% | ACHN renal 75.5% | A498 renal 93.3% | CCRF-CEM leukemia 19.1%

CC(=O)O[C@H]1[C@H](CC#CC#CC[C@@H]2C[C@]3(C)[C@H]4CC=C5[C@H]6[C@@H](C)[C@H](C)CC[C@]6(C(=O)NCCCCCCCCN)CC[C@@]5(C)[C@]4(C)CC[C@H]3C(C)(C)[C@H]2OC(C)=O)C[C@]2(C)[C@H]3CC=C4[C@H]5[C@@H](C)[C@H](C)CC[C@]5(C(=O)NCCCCCCCCN)CC[C@@]4(C)[C@]3(C)CC[C@H]2C1(C)C
inactive: SK-MEL-2 melanoma 125% | EKVX NSCLC 110% | SN12C renal 97.8% | UO-31 renal 73.7% | TK-10 renal 145% | ACHN renal 119% | CAKI-1 renal 101% | CCRF-CEM leukemia 105% | MOLT-4 leukemia 103%

CCCCCCCCNC(C)C(O)c1ccc(SC(C)C)cc1 (configuration not stated)
inactive: SK-MEL-2 melanoma 71.4% | EKVX NSCLC 25.2% | SN12C renal 60.9% | UO-31 renal 29.5% | A498 renal 96.8%
active: TK-10 renal 6.81% | CAKI-1 renal -56.8% | CCRF-CEM leukemia -0.667% | MOLT-4 leukemia -46.6%

COc1cc2nccc(Oc3ccc(NC(=O)C4(C(=O)Nc5ccc(F)cc5)CC4)cc3)c2cc1OC(=O)c1ccc(N)cc1
active: MOLT-4 leukemia 3.73%
inactive: SK-MEL-2 melanoma 31.3% | EKVX NSCLC 25.7% | SN12C renal 27.6% | TK-10 renal 72.2% | ACHN renal 39.5% | CAKI-1 renal 20.9% | A498 renal 64% | CCRF-CEM leukemia 27.8%

CC(C)(C)NC(=O)C(OC(=O)C1CCc2cc(F)ccc2O1)c1ccccc1Cl (configuration not stated)
inactive: SK-MEL-2 melanoma 102% | EKVX NSCLC 96% | SN12C renal 101% | UO-31 renal 72.4% | TK-10 renal 99% | ACHN renal 99% | A498 renal 90.7% | CCRF-CEM leukemia 92.5% | MOLT-4 leukemia 94.6%

O=C1C=CC(=O)N1CO
inactive: SK-MEL-2 melanoma 123% | EKVX NSCLC 138% | SN12C renal 99% | UO-31 renal 89.1% | TK-10 renal 114% | ACHN renal 108% | CAKI-1 renal 117% | CCRF-CEM leukemia 101%
active: MOLT-4 leukemia -32.2%

COc1ccc(-c2nnc(SCC(=O)Nc3ccc(C(=O)/C=C/c4ccc(Cl)cc4)cc3)n2-c2ccccc2)cc1
inactive: SK-MEL-2 melanoma 100% | EKVX NSCLC 102% | SN12C renal 101% | UO-31 renal 73.8% | TK-10 renal 109% | ACHN renal 107% | A498 renal 116% | CCRF-CEM leukemia 86.5% | MOLT-4 leukemia 81.5%

O=C(Nc1cccc(Cl)c1)Nc1cc(C(F)(F)F)ccc1Cl
inactive: EKVX NSCLC 16% | TK-10 renal 16.9% | A498 renal 61.7% | CCRF-CEM leukemia 17%
active: SK-MEL-2 melanoma 4.93% | SN12C renal -24.4% | ACHN renal 2.64% | CAKI-1 renal 9.58%

COc1ccc2c(c1)CCCC21C(=O)Nc2ccccc21 (configuration not stated)
inactive: SK-MEL-2 melanoma 96% | EKVX NSCLC 104% | SN12C renal 101% | UO-31 renal 82.4% | TK-10 renal 95.4% | ACHN renal 105% | CAKI-1 renal 103% | CCRF-CEM leukemia 97.9% | MOLT-4 leukemia 76.2%

C=CCn1c(SCC(=O)Nc2ccc(/C(C)=N\O)cc2)nnc1-c1cc(-c2ccc(Cl)cc2)nc2ccccc12
inactive: SK-MEL-2 melanoma 28.5% | EKVX NSCLC 32% | SN12C renal 33.7% | TK-10 renal 31.8% | ACHN renal 20.2% | A498 renal 21.9% | CCRF-CEM leukemia 11.1%
active: UO-31 renal -12.5% | MOLT-4 leukemia -25.3%

NC(N)=N/N=C\c1cccc(OCc2ccccc2)c1
inactive: SK-MEL-2 melanoma 61.4% | EKVX NSCLC 80.7% | SN12C renal 86.6% | UO-31 renal 63.9% | TK-10 renal 78.6% | ACHN renal 87.4% | CCRF-CEM leukemia 82.2% | MOLT-4 leukemia 80.1%

COc1ccc(/C=C/C(=O)c2ccc(NC(=O)CSc3nnc(-c4ccc(Cl)cc4)n3-c3ccccc3)cc2)cc1
inactive: SK-MEL-2 melanoma 104% | EKVX NSCLC 89.4% | SN12C renal 91.2% | UO-31 renal 79.8% | TK-10 renal 113% | ACHN renal 103% | A498 renal 84.6% | CCRF-CEM leukemia 94.9% | MOLT-4 leukemia 65.5%

COc1ccc(Sc2[nH]c(C=O)c3ccccc23)cc1
active: CCRF-CEM leukemia 0.79%
inactive: SK-MEL-2 melanoma 69% | EKVX NSCLC 33.2% | SN12C renal 89% | UO-31 renal 57.7% | TK-10 renal 34.1% | ACHN renal 87.1% | A498 renal 33.1% | MOLT-4 leukemia 41.9%

O=C(NO)c1ccc(NCc2csc3ccccc23)cc1
inactive: SK-MEL-2 melanoma 84.1% | EKVX NSCLC 69.7% | SN12C renal 59.4% | UO-31 renal 39.5% | TK-10 renal 59.1% | ACHN renal 69.6% | A498 renal 57.1% | CCRF-CEM leukemia 44.7% | MOLT-4 leukemia 43.1%

CN(CCO)c1ccc(N2Cc3ccccc3OC3=C2C(=O)c2c(O)ccc(O)c2C3=O)cn1
active: SK-MEL-2 melanoma -54.4% | EKVX NSCLC -38.5% | SN12C renal -90.9% | UO-31 renal -100% | TK-10 renal -98.5% | ACHN renal -100% | A498 renal -48.2% | CCRF-CEM leukemia -12.2% | MOLT-4 leukemia -30.6%

C=CCn1c(SCC(=O)Nc2ccc(C(=O)/C=C/c3ccccc3)cc2)nnc1-c1ccc(OC)c(OC)c1
inactive: SK-MEL-2 melanoma 85.2% | EKVX NSCLC 80.7% | SN12C renal 74.7% | UO-31 renal 55.7% | TK-10 renal 87.6% | ACHN renal 86.8% | A498 renal 75% | CCRF-CEM leukemia 83.7% | MOLT-4 leukemia 58.2%

c1ccc(C2=Nc3ccccc3SC2)cc1
inactive: SK-MEL-2 melanoma 105% | EKVX NSCLC 87.3% | SN12C renal 107% | UO-31 renal 67.8% | TK-10 renal 105% | ACHN renal 95.4% | CCRF-CEM leukemia 86.9%

CN(C)c1ccc(N2Cc3ccccc3OC3=C2C(=O)c2c(O)ccc(O)c2C3=O)cn1
active: SK-MEL-2 melanoma -51.5% | EKVX NSCLC -15.8% | SN12C renal -91.7% | UO-31 renal -99.1% | TK-10 renal -93.9% | ACHN renal -100% | A498 renal -61.1% | CCRF-CEM leukemia -8.39% | MOLT-4 leukemia -22.4%

O=C(O)c1cn(-c2ccccc2)nc1-c1ccc(O)cc1
inactive: SK-MEL-2 melanoma 103% | EKVX NSCLC 95.7% | SN12C renal 98.9% | UO-31 renal 89.4% | TK-10 renal 106% | ACHN renal 99.4% | A498 renal 74.3% | CCRF-CEM leukemia 94%

COc1cc(/C=C/C(=O)c2ccc(NC(=O)CSc3nnc(-c4ccc(Cl)cc4)n3-c3ccccc3)cc2)cc(OC)c1OC
inactive: SK-MEL-2 melanoma 81.1% | EKVX NSCLC 75.1% | SN12C renal 74.5% | UO-31 renal 75.6% | TK-10 renal 89.4% | ACHN renal 82.4% | A498 renal 77.5% | CCRF-CEM leukemia 57.8% | MOLT-4 leukemia 40.8%

Cc1nc2n[nH]c(N)c2nc1C
inactive: SK-MEL-2 melanoma 103% | EKVX NSCLC 106% | SN12C renal 103% | TK-10 renal 104% | ACHN renal 104% | CAKI-1 renal 106% | A498 renal 120% | CCRF-CEM leukemia 101%
